Reference: PubChem BioAssay
Calls of active or inactive are those of the source. The rule behind the calls is not given here.

Target: Pantothenate synthetase (Mycobacterium tuberculosis (strain ATCC 25618 / H37Rv)) (UniProt P9WIL5)
Assay: Coupled enzyme confirmation of inhibitors against recombinant Mtb PanC (AID 375);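 note: 0% = full reaction with vehicle and 100% = no enzyme background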
Settings: coupled enzyme assay; at 10 µM, stronger effect = higher value

Chain of Pantothenate synthetase (Mycobacterium tuberculosis (strain ATCC 25618 / H37Rv)) (P9WIL5 whole entry, looked up): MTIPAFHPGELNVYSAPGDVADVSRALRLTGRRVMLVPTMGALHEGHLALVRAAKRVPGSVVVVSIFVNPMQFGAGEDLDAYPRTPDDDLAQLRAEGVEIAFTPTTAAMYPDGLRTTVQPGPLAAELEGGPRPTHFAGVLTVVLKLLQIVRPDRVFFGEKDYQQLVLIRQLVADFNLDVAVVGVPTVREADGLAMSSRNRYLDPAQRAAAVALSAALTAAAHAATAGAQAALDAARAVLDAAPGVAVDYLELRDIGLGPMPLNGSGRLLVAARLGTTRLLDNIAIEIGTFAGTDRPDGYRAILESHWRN

| SMILES | inhibition |
| --- | --- |
| O=C(COC(=O)C12CC3CC(CC(O)(C3)C1)C2)N1CCN(S(=O)(=O)c2ccc(Cl)cc2)CC1 | 3% (inactive) |
| O=C(NCC(c1cccnc1)N1CCN(c2ccc(F)cc2)CC1)c1ccc(F)cc1 (centres undefined) | 4% (inactive) |
| C=CCn1c(SCC#N)nc2c(c1=O)C(C)(C)Cc1ccccc1-2 | 0% (inactive) |
| N#CC1=C(N)N(c2ccccc2)C2=C(C(=O)CCC2)C1c1cccs1 (centres undefined) | 0% (inactive) |
| c1ccc(Cc2ccc(OCCn3cncn3)cc2)cc1 | 0% (inactive) |
| Cc1ccc(S(=O)(=O)N2CCN(C(=O)CSc3nnnn3C)C2)cc1 | 1% (inactive) |
| NC(=O)C1(N2CCCCC2)CCN(CC(=O)Nc2cc(Cl)ccc2Cl)CC1 | 3% (inactive) |
| O=C(Cc1c[nH]c2ccccc12)N1CCc2ccccc21 | 3% (inactive) |
| COc1cc2[nH]c(=O)c(C(=O)NCCCN3CCCCC3)c(O)c2cc1OC | 3% (inactive) |
| Cn1c(SCC(=O)Nc2ccc(F)cc2)nnc1-c1cccnc1 | 0% (inactive) |
| CCn1c(C(=O)N2CCCC(C(=O)NCCCc3ccccc3)C2)cc2sccc21 (centres undefined) | 0% (inactive) |
| N=c1nc(N2CCCCC2)cc(N)n1O | 0% (inactive) |
| COc1cccc2c1C(=O)c1c(O)c3c(c(O)c1C2=O)C[C@@](O)(C(C)=O)C[C@@H]3O[C@H]1C[C@H](N)[C@H](O)[C@H](C)O1 | 0% (inactive) |
| O=C(NC1CCCC1)C(c1cccs1)N(C(=O)c1ccno1)c1ccccc1 (centres undefined) | 9% (inactive) |
| CCCCOC(=O)n1c(SCC(=O)N(CC)CC)nc2ccccc21 | 0% (inactive) |
| Cn1c2c(c(=O)[nH]c1=O)C(NC(=O)c1ccco1)(C(F)(F)F)C(=O)N2 (centres undefined) | 0% (inactive) |
| CN(C)c1cccc2c(S(=O)(=O)Nc3ccccn3)cccc12 | 1% (inactive) |
| CS(=O)(=O)N1CCN(C(=O)c2ccc(-c3ccccc3)cc2)CC1 | 9% (inactive) |
| CCN(C(=O)CN1CCN(c2ccccc2OC)CC1)c1c(N)n(Cc2ccccc2)c(=O)[nH]c1=O | 0% (inactive) |
| COc1ccc(OC)c(C(=O)c2coc3ccc(O)c(CN4CCOCC4)c23)c1 | 0% (inactive) |

| SMILES | inhibition |
| --- | --- |
| COc1cc2c(cc1OC)C(c1cc(OC)c(OC)c(OC)c1)NCC2 (centres undefined) | 0% (inactive) |
| Cc1cc(N2CCN(C3CCCC3)CC2)n2c(nc3ccccc32)c1C#N | 0% (inactive) |
| CCN(CC)CCNC(=O)c1ccc(N2CCCCC2)c(NS(=O)(=O)c2ccc(C)cc2)c1 | 12% (inactive) |
| Cc1c(C(=O)OCCOC(C)C)[nH]c2c1C(=O)CC(c1ccco1)C2 (centres undefined) | 0% (inactive) |
| CC1c2nc3ccccc3n2C(CC(=O)NCc2ccccn2)C(=O)N1Cc1ccccc1 (centres undefined) | 0% (inactive) |
| Cc1cccc(Nc2nc(N)nc(CN3CCC(C(N)=O)CC3)n2)c1C | 0% (inactive) |
| O=C(NCc1ccc2c(c1)OCO2)C1CCC(CNc2c(N3CCCCC3)c(=O)c2=O)CC1 (centres undefined) | 0% (inactive) |
| CCCCc1nc(NCCN2CCOCC2)c(C#N)c2c1COC(C)(C)C2 | 0% (inactive) |
| O=C(CSc1nc2cc(S(=O)(=O)N3CCOCC3)ccc2o1)NC1CCCc2ccccc21 (centres undefined) | 0% (inactive) |
| Cn1cnc(S(=O)(=O)Nc2ccc(C(F)(F)F)cc2)c1 | 0% (inactive) |
| CCN1C(=O)C(C(=O)Nc2ccc(OC)cc2)C2CC1(C)Oc1ccccc12 (centres undefined) | 0% (inactive) |
| CN1CCN(c2oc(COc3ccc(-c4ccccc4)cc3)nc2C#N)CC1 | 0% (inactive) |
| Cc1csc(NC(=O)c2cccs2)n1 | 0% (inactive) |
| COC(=O)c1[nH]c2ccccc2c1NC(=O)CN1CCC(C(N)=O)(N2CCCCC2)CC1 | 0% (inactive) |
| CCOC(=O)c1c(N)sc(C(=O)N2CCOCC2)c1C | 4% (inactive) |
| CCC(=O)c1ccc(O)cc1 | 0% (inactive) |
| O=C(NCc1ccc2c(c1)OCO2)C1CCC(CNS(=O)(=O)c2ccccc2)CC1 (centres undefined) | 0% (inactive) |
| CS(=O)(=O)NCc1nnc(SCC(=O)NC2CCCCC2)n1-c1ccc(F)cc1 | 0% (inactive) |
| C=CCn1c(SCC(=O)NCCCC)nc2scc(-c3ccco3)c2c1=O | 0% (inactive) |
